# According to paper PMC7862700, “An all-to-all approach to the identification of sequence-specific readers for epigenetic DNA modifications on cytosine”:
# What was measured:
# Assay in all cases: DAPPL (digital affinity profiling via proximity ligation, sequencing); 10 mM Tris-HCl pH 7.5, 50 mM NaCl, 1 mM DTT, 4% glycerol, room temperature, 30 min; GST-TFs on glutathione beads, 16-mer random dsDNA library, 0.1% formaldehyde crosslink after washing; high values mean tight binding
# Conditions in all cases: protein: recombinant; tags: N-terminal GST; dsDNA, one strand shown
# [1] = molecular target: T1, FLI1 (Homo sapiens, UniProt Q01543 1-452)
# T1 sequence: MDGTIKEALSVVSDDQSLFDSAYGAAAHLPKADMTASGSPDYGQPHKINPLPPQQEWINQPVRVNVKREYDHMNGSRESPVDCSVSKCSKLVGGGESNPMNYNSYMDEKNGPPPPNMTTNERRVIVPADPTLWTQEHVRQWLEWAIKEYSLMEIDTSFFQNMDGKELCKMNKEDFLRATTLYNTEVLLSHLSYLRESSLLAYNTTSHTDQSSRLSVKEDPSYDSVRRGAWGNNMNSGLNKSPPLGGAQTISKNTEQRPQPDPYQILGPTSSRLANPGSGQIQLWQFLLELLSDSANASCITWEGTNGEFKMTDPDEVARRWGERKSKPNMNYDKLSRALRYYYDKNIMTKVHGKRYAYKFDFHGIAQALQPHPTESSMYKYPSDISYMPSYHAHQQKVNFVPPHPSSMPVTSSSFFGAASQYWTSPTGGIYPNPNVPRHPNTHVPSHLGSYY
# Summary of the method: (§1)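 Each value of binding signal is a hexamer's read frequency for a factor divided by the same hexamer's frequency in the tag-only sample. Barcoded, bead-captured GST fusions of human transcription factors made in yeast were pooled with that sample and incubated with 200 nmole of a random double-stranded 16-mer DNA library in Tris/NaCl/DTT/glycerol buffer at room temperature for 30 min. Washing, 0.1% formaldehyde crosslinking, proximity ligation, PCR and Illumina NextSeq500 sequencing followed.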
# [2] = molecular target: T2, ELK1 (Homo sapiens, UniProt P19419 1-428)
# T2 sequence: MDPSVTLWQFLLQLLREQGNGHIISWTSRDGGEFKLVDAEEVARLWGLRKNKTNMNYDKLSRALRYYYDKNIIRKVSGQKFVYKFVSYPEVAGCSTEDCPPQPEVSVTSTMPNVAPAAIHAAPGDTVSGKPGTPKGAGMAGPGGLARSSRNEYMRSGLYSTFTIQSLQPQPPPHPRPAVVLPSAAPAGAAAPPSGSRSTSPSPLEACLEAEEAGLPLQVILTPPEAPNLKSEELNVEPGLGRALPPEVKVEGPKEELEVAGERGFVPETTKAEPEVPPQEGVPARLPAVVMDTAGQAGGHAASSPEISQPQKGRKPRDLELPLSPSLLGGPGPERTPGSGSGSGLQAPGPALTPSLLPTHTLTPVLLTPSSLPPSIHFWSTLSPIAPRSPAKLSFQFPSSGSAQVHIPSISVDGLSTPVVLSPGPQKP
# Summary of the method: as §1
# [3] = molecular target: T3, GABPA (Homo sapiens, UniProt Q06546 1-454)
# T3 sequence: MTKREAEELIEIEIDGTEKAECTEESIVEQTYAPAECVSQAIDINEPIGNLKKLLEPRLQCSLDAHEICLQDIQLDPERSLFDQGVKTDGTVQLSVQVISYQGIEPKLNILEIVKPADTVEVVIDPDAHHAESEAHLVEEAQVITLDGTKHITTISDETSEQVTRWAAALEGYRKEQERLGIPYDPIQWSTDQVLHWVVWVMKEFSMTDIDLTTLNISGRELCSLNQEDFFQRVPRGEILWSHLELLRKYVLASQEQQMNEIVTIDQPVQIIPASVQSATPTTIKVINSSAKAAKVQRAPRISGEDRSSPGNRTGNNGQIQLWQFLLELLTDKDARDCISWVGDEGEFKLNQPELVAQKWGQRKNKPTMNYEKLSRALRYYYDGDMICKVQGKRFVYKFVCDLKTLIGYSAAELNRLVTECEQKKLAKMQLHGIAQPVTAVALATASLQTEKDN
# Summary of the method: as §1
# [4] = molecular target: T4, ERG (Homo sapiens, UniProt P11308 1-479)
# T4 sequence: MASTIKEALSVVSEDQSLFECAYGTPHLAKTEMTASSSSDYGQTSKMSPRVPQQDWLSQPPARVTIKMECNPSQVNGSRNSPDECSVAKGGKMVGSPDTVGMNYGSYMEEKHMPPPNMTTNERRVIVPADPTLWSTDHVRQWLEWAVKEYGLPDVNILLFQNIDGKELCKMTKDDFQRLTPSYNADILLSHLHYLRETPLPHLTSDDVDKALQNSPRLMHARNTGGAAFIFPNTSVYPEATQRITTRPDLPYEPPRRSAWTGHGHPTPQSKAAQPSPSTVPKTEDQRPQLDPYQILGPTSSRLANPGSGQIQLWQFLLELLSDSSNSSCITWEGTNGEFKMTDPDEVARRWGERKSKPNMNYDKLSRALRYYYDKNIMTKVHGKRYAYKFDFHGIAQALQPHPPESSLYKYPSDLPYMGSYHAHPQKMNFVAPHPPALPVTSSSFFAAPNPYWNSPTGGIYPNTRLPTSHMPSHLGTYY
# Summary of the method: as §1
# [5] = molecular target: ELF1 (Homo sapiens, UniProt P32519 1-619)
# Summary of the method: as §1
# [6] = molecular target: T5, EHF (Homo sapiens, UniProt Q9NZC4 1-300)
# T5 sequence: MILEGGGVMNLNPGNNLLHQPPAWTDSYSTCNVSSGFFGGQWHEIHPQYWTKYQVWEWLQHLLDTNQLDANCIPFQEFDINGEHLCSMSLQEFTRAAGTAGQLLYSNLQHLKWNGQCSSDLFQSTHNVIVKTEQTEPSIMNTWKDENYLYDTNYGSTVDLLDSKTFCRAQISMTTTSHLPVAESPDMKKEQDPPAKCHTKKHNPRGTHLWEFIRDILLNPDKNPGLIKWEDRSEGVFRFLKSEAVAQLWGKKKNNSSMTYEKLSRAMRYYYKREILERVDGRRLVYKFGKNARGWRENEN
# Summary of the method: as §1
# [7] = molecular target: SPI1 (Homo sapiens, UniProt P17947 1-270)
# Summary of the method: as §1
# [8] = molecular target: SPIB (Homo sapiens, UniProt Q01892 1-262)
# Summary of the method: as §1
# [9] = molecular target: T6, ELK3 (Homo sapiens, UniProt P41970 1-407)
# T6 sequence: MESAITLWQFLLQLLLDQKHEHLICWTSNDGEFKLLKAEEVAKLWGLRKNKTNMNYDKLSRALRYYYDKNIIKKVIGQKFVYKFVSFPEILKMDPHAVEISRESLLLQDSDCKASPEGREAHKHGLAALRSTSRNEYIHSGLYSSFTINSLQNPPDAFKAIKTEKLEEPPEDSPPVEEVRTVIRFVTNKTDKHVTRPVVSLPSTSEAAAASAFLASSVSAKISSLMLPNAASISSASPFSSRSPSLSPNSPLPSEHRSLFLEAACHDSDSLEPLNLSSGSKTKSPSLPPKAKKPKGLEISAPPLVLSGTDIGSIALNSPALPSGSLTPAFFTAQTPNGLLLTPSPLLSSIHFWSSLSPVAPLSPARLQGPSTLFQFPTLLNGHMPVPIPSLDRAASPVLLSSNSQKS
# Summary of the method: as §1
# [10] = molecular target: ETV5 (Homo sapiens, UniProt P41161 1-510)
# Summary of the method: as §1
# [11] = molecular target: T7, SPIC (Homo sapiens, UniProt Q8N5J4 1-248)
# T7 sequence: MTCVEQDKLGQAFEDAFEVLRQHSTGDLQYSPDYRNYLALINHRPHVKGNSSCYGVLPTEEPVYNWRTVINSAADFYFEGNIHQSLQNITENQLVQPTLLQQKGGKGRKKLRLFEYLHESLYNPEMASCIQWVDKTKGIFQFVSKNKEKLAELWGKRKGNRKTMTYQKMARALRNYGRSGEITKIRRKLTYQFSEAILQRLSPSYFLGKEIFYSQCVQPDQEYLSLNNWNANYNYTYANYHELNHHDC
# Summary of the method: as §1
# [12] = molecular target: ELF4 (Homo sapiens, UniProt Q99607 1-663)
# Summary of the method: as §1
# [13] = molecular target: T8, ELK4 (Homo sapiens, UniProt P28324-2 1-405)
# T8 sequence: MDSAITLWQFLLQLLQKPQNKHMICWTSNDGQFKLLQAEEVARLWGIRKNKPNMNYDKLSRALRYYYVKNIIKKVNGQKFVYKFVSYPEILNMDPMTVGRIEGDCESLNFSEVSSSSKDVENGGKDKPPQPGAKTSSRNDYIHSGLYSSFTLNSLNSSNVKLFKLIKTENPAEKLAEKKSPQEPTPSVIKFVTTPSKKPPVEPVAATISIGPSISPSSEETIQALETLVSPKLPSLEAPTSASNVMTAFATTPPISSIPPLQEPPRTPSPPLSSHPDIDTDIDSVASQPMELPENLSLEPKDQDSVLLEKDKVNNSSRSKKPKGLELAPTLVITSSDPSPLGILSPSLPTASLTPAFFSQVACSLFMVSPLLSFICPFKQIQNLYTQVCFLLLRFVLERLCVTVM
# Summary of the method: as §1
# [14] = molecular target: T9, ETV2 (Homo sapiens, UniProt O00321 1-342)
# T9 sequence: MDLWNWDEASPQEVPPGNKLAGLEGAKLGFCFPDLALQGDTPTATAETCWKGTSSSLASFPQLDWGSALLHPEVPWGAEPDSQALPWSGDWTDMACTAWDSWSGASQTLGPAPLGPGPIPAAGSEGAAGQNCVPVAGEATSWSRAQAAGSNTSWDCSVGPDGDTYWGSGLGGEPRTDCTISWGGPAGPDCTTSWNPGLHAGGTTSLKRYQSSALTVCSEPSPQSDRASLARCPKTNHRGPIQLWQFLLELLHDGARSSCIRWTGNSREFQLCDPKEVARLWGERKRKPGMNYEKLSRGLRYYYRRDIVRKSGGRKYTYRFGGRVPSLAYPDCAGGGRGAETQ
# Summary of the method: as §1
# [15] = molecular target: T10, ELF3 (Homo sapiens, UniProt P78545 1-371)
# T10 sequence: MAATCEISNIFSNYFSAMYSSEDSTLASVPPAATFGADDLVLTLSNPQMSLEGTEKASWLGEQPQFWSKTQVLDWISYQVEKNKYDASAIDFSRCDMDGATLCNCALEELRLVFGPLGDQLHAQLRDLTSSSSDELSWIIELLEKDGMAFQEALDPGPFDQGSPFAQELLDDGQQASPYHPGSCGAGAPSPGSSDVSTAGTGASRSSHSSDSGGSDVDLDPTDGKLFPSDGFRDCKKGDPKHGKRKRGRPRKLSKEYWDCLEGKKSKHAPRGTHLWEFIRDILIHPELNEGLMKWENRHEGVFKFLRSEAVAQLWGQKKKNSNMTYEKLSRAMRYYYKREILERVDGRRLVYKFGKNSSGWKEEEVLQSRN
# Summary of the method: as §1
# [16] = molecular target: ETV1 (Homo sapiens, UniProt P50549 1-477)
# Summary of the method: as §1
# SPIB, sequence (Q01892 whole entry): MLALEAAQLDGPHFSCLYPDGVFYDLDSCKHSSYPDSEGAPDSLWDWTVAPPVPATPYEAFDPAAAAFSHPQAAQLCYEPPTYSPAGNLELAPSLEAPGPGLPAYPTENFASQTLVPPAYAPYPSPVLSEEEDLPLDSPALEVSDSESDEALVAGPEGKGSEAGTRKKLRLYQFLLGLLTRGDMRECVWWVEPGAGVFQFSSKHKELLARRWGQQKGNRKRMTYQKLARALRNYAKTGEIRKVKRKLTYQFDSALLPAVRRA
# ETV1, sequence (P50549 whole entry): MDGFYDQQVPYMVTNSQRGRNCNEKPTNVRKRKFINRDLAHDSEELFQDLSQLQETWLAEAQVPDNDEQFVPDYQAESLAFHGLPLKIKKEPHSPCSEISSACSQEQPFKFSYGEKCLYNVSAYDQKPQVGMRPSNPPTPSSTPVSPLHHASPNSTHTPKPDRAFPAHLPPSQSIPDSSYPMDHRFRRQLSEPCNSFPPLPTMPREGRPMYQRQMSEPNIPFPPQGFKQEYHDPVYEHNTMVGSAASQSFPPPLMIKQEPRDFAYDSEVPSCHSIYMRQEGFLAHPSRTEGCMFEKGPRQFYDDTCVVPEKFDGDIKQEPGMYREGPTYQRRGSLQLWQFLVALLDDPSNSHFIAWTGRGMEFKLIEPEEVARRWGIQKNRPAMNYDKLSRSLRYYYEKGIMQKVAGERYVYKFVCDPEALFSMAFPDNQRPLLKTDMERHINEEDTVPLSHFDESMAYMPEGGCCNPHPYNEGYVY
# ELF4, sequence (Q99607 whole entry): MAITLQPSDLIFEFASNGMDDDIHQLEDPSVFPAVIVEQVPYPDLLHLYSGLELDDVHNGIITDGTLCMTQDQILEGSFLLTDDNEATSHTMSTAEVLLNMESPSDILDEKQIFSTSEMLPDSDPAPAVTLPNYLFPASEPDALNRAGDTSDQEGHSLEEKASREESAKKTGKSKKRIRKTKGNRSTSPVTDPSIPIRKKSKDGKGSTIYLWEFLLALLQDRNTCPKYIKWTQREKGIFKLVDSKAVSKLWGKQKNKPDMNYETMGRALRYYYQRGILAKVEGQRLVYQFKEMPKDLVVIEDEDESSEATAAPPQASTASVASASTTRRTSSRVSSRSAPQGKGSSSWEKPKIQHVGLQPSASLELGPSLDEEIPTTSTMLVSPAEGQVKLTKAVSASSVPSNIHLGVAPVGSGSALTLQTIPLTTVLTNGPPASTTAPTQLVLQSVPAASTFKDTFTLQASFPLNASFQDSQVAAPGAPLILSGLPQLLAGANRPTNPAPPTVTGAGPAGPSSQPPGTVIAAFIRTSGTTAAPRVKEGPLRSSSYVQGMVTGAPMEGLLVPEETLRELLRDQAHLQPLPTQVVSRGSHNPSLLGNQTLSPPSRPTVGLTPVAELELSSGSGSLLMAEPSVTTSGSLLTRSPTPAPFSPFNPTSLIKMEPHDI
# ETV5, sequence (P41161 whole entry): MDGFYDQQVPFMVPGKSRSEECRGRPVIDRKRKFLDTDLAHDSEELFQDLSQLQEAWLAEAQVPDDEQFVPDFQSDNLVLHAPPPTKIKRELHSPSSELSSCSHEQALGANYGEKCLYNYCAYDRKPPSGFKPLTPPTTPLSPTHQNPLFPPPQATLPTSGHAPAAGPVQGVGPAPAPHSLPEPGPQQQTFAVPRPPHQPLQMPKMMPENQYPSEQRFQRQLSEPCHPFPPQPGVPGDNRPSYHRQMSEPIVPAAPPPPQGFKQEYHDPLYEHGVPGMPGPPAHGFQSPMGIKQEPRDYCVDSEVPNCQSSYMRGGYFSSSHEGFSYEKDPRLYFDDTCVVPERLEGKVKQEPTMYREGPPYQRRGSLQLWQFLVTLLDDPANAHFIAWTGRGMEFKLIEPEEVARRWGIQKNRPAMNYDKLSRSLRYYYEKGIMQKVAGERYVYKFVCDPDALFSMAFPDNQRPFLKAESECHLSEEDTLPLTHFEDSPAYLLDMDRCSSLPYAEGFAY
# ELF1, sequence (P32519 whole entry): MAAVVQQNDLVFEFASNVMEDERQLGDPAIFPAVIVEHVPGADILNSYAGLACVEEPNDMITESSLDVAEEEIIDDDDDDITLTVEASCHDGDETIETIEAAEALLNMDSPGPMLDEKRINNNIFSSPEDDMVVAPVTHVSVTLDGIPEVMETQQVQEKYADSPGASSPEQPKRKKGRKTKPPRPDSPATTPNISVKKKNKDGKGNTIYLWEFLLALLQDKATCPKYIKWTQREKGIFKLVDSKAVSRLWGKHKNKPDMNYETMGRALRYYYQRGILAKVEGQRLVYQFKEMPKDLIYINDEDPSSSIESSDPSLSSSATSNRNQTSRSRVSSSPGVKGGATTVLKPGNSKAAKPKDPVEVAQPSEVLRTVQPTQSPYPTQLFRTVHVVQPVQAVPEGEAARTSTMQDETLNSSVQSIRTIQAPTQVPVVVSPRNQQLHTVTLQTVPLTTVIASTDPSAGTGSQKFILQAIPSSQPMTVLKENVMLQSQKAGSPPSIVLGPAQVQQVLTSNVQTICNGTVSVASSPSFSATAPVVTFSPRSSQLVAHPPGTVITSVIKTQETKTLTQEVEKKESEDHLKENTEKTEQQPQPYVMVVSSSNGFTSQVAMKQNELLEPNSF
sequence,measurement,setting,value
CGACGC,binding signal,[1],"1.11 fold enrichment (6-mer frequency, TF over GST control)"
same,binding signal,[2],"1.11 fold enrichment (6-mer frequency, TF over GST control)"
same,binding signal,[3],"1.04 fold enrichment (6-mer frequency, TF over GST control)"
same,binding signal,[4],"1.05 fold enrichment (6-mer frequency, TF over GST control)"
same,binding signal,[5],"1.16 fold enrichment (6-mer frequency, TF over GST control)"
same,binding signal,[6],"1.06 fold enrichment (6-mer frequency, TF over GST control)"
same,binding signal,[7],"1.06 fold enrichment (6-mer frequency, TF over GST control)"
same,binding signal,[8],"1.08 fold enrichment (6-mer frequency, TF over GST control)"
same,binding signal,[9],"1.01 fold enrichment (6-mer frequency, TF over GST control)"
same,binding signal,[10],"1.07 fold enrichment (6-mer frequency, TF over GST control)"
same,binding signal,[11],"1.09 fold enrichment (6-mer frequency, TF over GST control)"
same,binding signal,[12],"1.09 fold enrichment (6-mer frequency, TF over GST control)"
same,binding signal,[13],"1.07 fold enrichment (6-mer frequency, TF over GST control)"
same,binding signal,[14],"1.16 fold enrichment (6-mer frequency, TF over GST control)"
same,binding signal,[15],"1.28 fold enrichment (6-mer frequency, TF over GST control)"
same,binding signal,[16],"1.01 fold enrichment (6-mer frequency, TF over GST control)"
